The sample as a whole holds a higher share of hits than the screen did.
RmlC RmlD mix = RmlC/RmlD inhibition, mixture screen; RmlC/RmlD coupled enzyme inhibition, 384-well mixture HTS; inhibition, % at 5.5 µM; 0.39% of 110,000 active; in the data active means inhibition above about 30%, passing the limit was not always enough
HIV RNase H inh-1 = inhibitors of HIV-1 reverse transcriptase RNase H; P04585; RT-RNase H RNA/DNA duplex cleavage, fluorescence; inhibition, % at 10 µM; 1.9% of 65,000 active; in the data active means inhibition above about 50%
HIV RNase H inh-2 = confirmation of HIV-1 reverse transcriptase RNase H inhibitors | shares compounds with HIV RNase H inh-1 | Recombinant RT RNase H, fluorescent RNA/DNA duplex cleavage | inhibition, % at 10 µM | 39% of 1,000 active | AID 651; in the data active means inhibition above about 48%
RmlCD fluor art = RmlC/RmlD fluorescence artifact, counter-screen; shares compounds with RmlC RmlD mix; RmlC/RmlD assay fluorescence artifact counter-screen; calls only; 96% of 360 active; AID 1696; call rule not given here;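 further: compound alone with no enzyme and no substrates present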
Each line names hits and unclear results; the compound was inactive in the other large screens (follow-up assays come after a bar, where shown).

O=C1c2cc(S(=O)(=O)NCCCO)ccc2-c2ccc(S(=O)(=O)NCCCO)cc21	none (no result: HIV RNase H inh-1)
O=C(O)c1cc(-c2ccco2)nc2ccccc12	RmlC RmlD mix 53.6, HIV RNase H inh-1 81.3 | HIV RNase H inh-2 inactive | RmlCD fluor art active
O=C(N1CCOCC1)N1CCC(n2nnc3cc(F)ccc32)CC1	HIV RNase H inh-1 84 | HIV RNase H inh-2 inactive
CCCCc1cc(=O)oc2c(CN(CC)CC)c(O)c(Cl)cc12	RmlC RmlD mix 85.4 (no result: HIV RNase H inh-1) | RmlCD fluor art active
Cc1cc(=O)oc2c(CN3CCN(C)CC3)c(O)c(Cl)cc12	none (no result: RmlC RmlD mix)
Cc1ccc(-n2nnc(-c3cccnc3Cl)n2)cc1	none (no result: HIV RNase H inh-1)
CCC(C)/C=C(C)/C=C/C1=CC2=C(Cl)C(=O)C(C)(OC(C)=O)C(=O)C2=CO1 (configuration not stated)	RmlC RmlD mix 32.5 (no result: HIV RNase H inh-1) | RmlCD fluor art active
Cc1csc(Sc2ccc([N+](=O)[O-])cc2C(=O)OCC(=O)NC(=O)NC(C)(C)C)n1	none (no result: HIV RNase H inh-1)
O=C(c1ccc(F)cc1)C1CCN(C(=O)N2CCOCC2)CC1	none
O=C(CCN1C(=O)c2ccccc2C1=O)N1CCN(C2c3ccccc3-c3ccccc32)CC1	none (no result: HIV RNase H inh-1)
CC(C)(OC1OC(CO)C(O)C(O)C1O)[C@H]1Oc2ccc3ccc(=O)oc3c2[C@H]1O (some centres not stated)	none (no result: HIV RNase H inh-1)
Cc1cccc(C)c1NC(=O)CSc1nc(-c2ccco2)cc(C(F)(F)F)n1	none (no result: HIV RNase H inh-1)
CN(c1ccccc1)C(c1ccc(F)cc1)c1nnnn1C1CCCC1 (configuration not stated)	none
COc1ccccc1-c1nnc(SCC(=O)Nc2ccc(S(N)(=O)=O)cc2)n1C	none (no result: HIV RNase H inh-1)
S=C1NCCC12C(=S)Nc1ccccc12 (configuration not stated)	none (no result: HIV RNase H inh-1)
Cc1ccccc1NC(=O)c1c(O)c2cccc3c2n(c1=O)CCC3	none (no result: RmlC RmlD mix)
O=S(=O)(Nc1nc2ccccc2nc1N1CCN(c2ccccc2F)CC1)c1ccc(Cl)cc1	none (no result: HIV RNase H inh-1)
COc1ccc(/C=N/NC(N)=S)cc1OC(=O)c1cccc2ccccc12	none (no result: HIV RNase H inh-1)
Cc1ccc(S(=O)(=O)N[C@H](C(=O)Oc2ccc3c(C(F)(F)F)cc(=O)oc3c2)c2ccccc2)cc1	RmlC RmlD mix 100.7 (no result: HIV RNase H inh-1) | RmlCD fluor art active
OCC[C@@H]1C[C@H](O)[C@@H](O)[C@]2(CCCO2)O1	none (no result: HIV RNase H inh-1)
Cc1cccc(-c2cc(C(=O)NCCCn3ccnc3)c3ccccc3n2)c1	none (no result: HIV RNase H inh-1)
CC(=O)c1cc(F)c(N2CCN(C(=O)COc3ccccc3F)CC2)cc1C	none (no result: HIV RNase H inh-1)
COCCn1c(=N)c(C(=O)NCCc2ccccc2)cc2c(=O)n3cccc(C)c3nc21	RmlC RmlD mix 57.5 | RmlCD fluor art active
CC[C@H](C)/C=C(C)/C=C/C1=CC2=C(Cl)C(=O)[C@@](C)(OC(C)=O)C(=O)C2=CO1	none (no result: HIV RNase H inh-1)
Cc1ccc(S(=O)(=O)NC(=O)CSc2nc3ccccc3s2)cc1	none (no result: HIV RNase H inh-1)
O=S(=O)(Cc1ccccc1)c1ccccc1-c1nnc(-c2ccccc2)o1	none (no result: HIV RNase H inh-1)
O=c1[nH]c2cc3c(cc2cc1C(c1nnnn1C1CCCC1)N1CCSCC1)OCCO3 (configuration not stated)	HIV RNase H inh-1 60.6 (no result: RmlC RmlD mix) | HIV RNase H inh-2 inactive
CCCn1c(=N)c(C(=O)NCC2CCCO2)cc2c(=O)n3cccc(C)c3nc21 (configuration not stated)	RmlC RmlD mix 87.2 | RmlCD fluor art active
CCCc1cc(=O)oc2c(CN3CCN(C)CC3)c(O)c(Cl)cc12	RmlC RmlD mix 71.3 | RmlCD fluor art active
CCCCc1cc(=O)oc2c(CN3CCCC3)c(O)c(Cl)cc12	RmlC RmlD mix 124.0 | RmlCD fluor art active
CC(C)c1cn(C2OC(COC(=O)c3ccccc3)C(OC(=O)c3ccccc3)C2OC(=O)c2ccccc2)c(=O)[nH]c1=O (configuration not stated)	none (no result: HIV RNase H inh-1)
CC(C)(C)C(=O)NCCN1CCN(C(=O)C(C)(C)C)CC1	none (no result: HIV RNase H inh-1)
Cc1cc(C)c2c(n1)nn1c(NCCCN(C)C)cc(C)nc21	RmlC RmlD mix 86.0 | RmlCD fluor art active
Cc1cc(C(=O)NCCC(c2ccccc2)c2ccccc2)c(C)o1	none (no result: HIV RNase H inh-1)
O=C(c1ccccc1)N1CCN(c2ncnc3sc4c(c23)CCC4)CC1	none (no result: HIV RNase H inh-1)
COc1cc(=O)n(C)c2cc(N(C)C)ccc12	RmlC RmlD mix 79.8 | RmlCD fluor art active
Cc1cccn2c(=O)c3cc(C(=O)NCCc4ccccc4)c(=N)n(CCCn4ccnc4)c3nc12	RmlC RmlD mix 37.5 (no result: HIV RNase H inh-1) | RmlCD fluor art active
CCc1cccc(CC)c1NC(=O)CN1CC(C)SC1=NC1CCCCC1 (configuration not stated)	none (no result: HIV RNase H inh-1)
COc1ccc(NC(=O)C(C/C=C(/C)Cl)C(C)=O)cc1 (configuration not stated)	none (no result: HIV RNase H inh-1)
COc1ccc(OC)c(/C=N/NC(=O)CC2C(=O)NN=C2C)c1 (configuration not stated)	RmlC RmlD mix 53.7 (no result: HIV RNase H inh-1) | RmlCD fluor art active
COc1cccc(/C=N/NC(=O)CC2C(=O)NN=C2C)c1OC (configuration not stated)	none (no result: HIV RNase H inh-1)
CC(=O)c1ccc(-c2ccccc2[C@H]2[C@H]3C=CC[C@@H](C)[C@@H]3C(=O)N2Cc2ccccc2)cc1	none (no result: HIV RNase H inh-1)
O=c1c2ccccc2[se]n1-c1ccccc1	RmlC RmlD mix 57.1, HIV RNase H inh-1 94.5 | HIV RNase H inh-2 66.6 | RmlCD fluor art active
Cc1c(C)c2cc(Cl)c(O)c(CN3CCCCC3)c2oc1=O	RmlC RmlD mix 89.8 | RmlCD fluor art active
Cc1c(O)c(CN2CCCC2)cc2c1oc(=O)c1ccccc12	none
CCCC(C)NC1=NCCCCC1 (configuration not stated)	none (no result: HIV RNase H inh-1)
Nc1ccc(-c2nc3ccc(-c4nc5ccccc5o4)cc3[nH]2)cc1	RmlC RmlD mix active, HIV RNase H inh-1 72.7 | HIV RNase H inh-2 inactive | RmlCD fluor art active
Cc1ccc(NC(=O)C2=C(O)c3ccccc3N(C)S2(=O)=O)cc1	none (no result: HIV RNase H inh-1)
C#CCNC(=O)C1=C[C@H](c2csc3ccccc23)C[C@H](OCCCCO)O1	none (no result: HIV RNase H inh-1)
CC(C)C[C@H]1COCCS(=O)(=O)N1Cc1ccc(Cl)c(Cl)c1	none (no result: HIV RNase H inh-1)
COC(=O)C(CC(=O)c1ccc(Br)cc1)n1ccnc1 (configuration not stated)	HIV RNase H inh-1 79 (no result: RmlC RmlD mix) | HIV RNase H inh-2 inactive
CCn1c(Cc2ccccc2)nnc1SCC(=O)NC1CC1	none (no result: HIV RNase H inh-1)
CCn1c(SCC(=O)Nc2cc(C)on2)nnc1-c1c[nH]c2ccccc12	none (no result: HIV RNase H inh-1)
CCOc1ccc(NS(=O)(=O)c2ccc(NS(=O)(=O)c3ccccc3)cc2)cc1	none (no result: HIV RNase H inh-1)
Cc1occc(=O)c1O	none (no result: HIV RNase H inh-1)
Cc1cc(NCCCn2ccnc2)n2c(nc3ccccc32)c1C#N	RmlC RmlD mix 85.4 | RmlCD fluor art active
CCN(CC)c1ccc2cc(-c3nc4ccccc4[nH]3)c(=O)oc2c1	RmlC RmlD mix 30.2 | RmlCD fluor art active
Nc1ccc(-c2nc3c(Cl)c(N)ccc3[nH]2)cc1	RmlC RmlD mix 116.0 | RmlCD fluor art active
CCc1ccc2[nH]c(=O)c(C(c3nnnn3CC3CCCO3)N3CCCc4ccccc43)cc2c1 (configuration not stated)	none
CCNC(=O)c1cc2c(=O)n3cccc(C)c3nc2n(CCc2ccccc2)c1=N	RmlC RmlD mix 58.9 | RmlCD fluor art active
CCc1c(C)sc(NC(=O)CC#N)c1C#N	none
CCC(=O)Nc1sccc1C(=O)OC	none
COc1ccc(-c2cc(C(=O)Nc3cc(OC)c(OC)c(OC)c3)no2)cc1OC	HIV RNase H inh-1 80 | HIV RNase H inh-2 inactive
CC(C)c1cc(NCCCN2CCOCC2)n2c(nc3ccccc32)c1C#N	RmlC RmlD mix 44.6 | RmlCD fluor art active

Compound activity: PubChem BioAssay, several laboratories
